Compounds with a hit are over-represented: about 2.5% of the library has one in this group of screens.
TMEM16A act: TMEM16A chloride channel activators or potentiators, primary screen, cell-based, HTS. AID 623877, 2012. 340,000 tested, 0.3% active. B-score at 10 µM. HEK293 TMEM16A/YFP-H148Q/I152L, iodide quench fluorescence; active compounds read low;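 active = fluorescence-ratio B-score plate-corrected deviation score at least 3 library SD below zero, with starting fluorescence score within 5 deviations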;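 note: channel opened by trigger with iodide after compound preincubation; score built on the fluorescence ratio of max minus min over baseline; more negative score means more quench and so TMEM16A activation or potentiation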
CHT allo act: CHT positive allosteric modulators, primary screen, cell-based, membrane potential dye, choline EC20; High affinity choline transporter 1 (Homo sapiens), Q9GZV3; CHT-expressing cells; active compounds read high; LV-AA mutant CHT in HEK293 cells; B-score at 10 µM; 310,000 tested, 0.49% active;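 active = initial fluorescence not abnormally high and integrated response B-score, plate-corrected, over 3 SD above library mean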
CHT inh: inhibitors of human choline transporter CHT; CHT-expressing cells, membrane potential dye, choline response; active compounds read low; High affinity choline transporter 1 (Homo sapiens), Q9GZV3; 310,000 tested, 0.86% active; B-score at 10 µM;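 active = B-score over 3 SD under the library average, and starting fluorescence ratio not unusually high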;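 note: choline stimulus applied at its EC90 after an EC20 pre-addition; B-score computed on integrated fluorescence ratio after choline addition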
PKA-R1A act: activators of PKA-R1A holoenzyme, primary screen, biochemical, fluorescence polarization, Cy5-IP20, bovine R1A, mouse PKAc; cAMP-dependent protein kinase type I-alpha regulatory subunit (Bos taurus) + …; PKA-R1A dissociation; scaled: DMSO 0%, 113 µM cGMP 100%; activation, % at 11.4 µM; 340,000 tested, 0.083% active;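 active = percent activation above the mean of all tested compounds plus 3 SD, cut at about 19% in these data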;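 note: higher means more PKAc released from R1A so a rise in polarization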
PKA-R2B activ: activators of PKA-R2B holoenzyme, primary screen, biochemical, fluorescence polarization, Cy5-IP20, human; cAMP-dependent protein kinase catalytic subunit beta (Homo sapiens) + cAMP-dependent …; PKA-R2B holoenzyme dissociation; R2B truncated from residue 108, S112A mutant; 0% DMSO only, 100% 113 µM cGMP; activation, % at 11.4 µM; 340,000 tested, 0.079% active; AID 504700, 2011;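 active = activation above a cutoff set at the mean over all compounds plus 3 SD, cut at about 18% in these data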;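 note: higher means more holoenzyme dissociation and a rise in polarization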
ANO1 block: TMEM16A chloride channel inhibitors, primary screen, cell-based, HTS; Anoctamin-1 (Mus musculus), Q8BHY3; HEK293 TMEM16A/YFP iodide influx fluorescence, ionomycin; normalized B-score (activity score, 25-100; higher = stronger inhibition) at 10 µM; 310,000 tested, 1.2% active;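 active = ratio plate-corrected score three or more library SD toward inhibition, starting fluorescence score within five deviations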;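 note: score derived from kinetic fluorescence span divided by baseline fluorescence per well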
TMEM16A reconf: TMEM16A chloride channel inhibitors, confirmation, cell-based, re-confirmation. AID 652189, 2013. inhibition, % at 10 µM. shares compounds with ANO1 block. HEK293 TMEM16A/YFP-H148Q, iodide quench fluorescence; ionomycin added to raise cell calcium. 2,300 tested, 39% active;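 active = mean duplicate percent inhibition, scaled so buffer wells are 0 and the reference blocker 100, over three buffer SD above buffer mean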
TMEM16A Ca cntr: calcium mobilization in TMEM16A/YFP HEK293 cells, confirmation, counter-screen for TMEM16A inhibitor project; shares compounds with ANO1 block; Fluo4 calcium mobilization; calcium response (% of ionomycin), % at 10 µM; 2,300 tested, 2% active; AID 652231, 2013;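 active = duplicate-averaged calcium signal over 20% of the ionomycin maximum, relative to buffer baseline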;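 note: each well's signal is peak minus trough fluorescence divided by its pre-addition baseline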
YFP-HEK293 quench: iodide YFP quench changes in parental YFP-HEK293, counter-screen for TMEM16A inhibitor project, cell-based | YFP ratio F(max-min)/F0 at 10 µM | 2,300 tested, under 10 active | shares compounds with ANO1 block | AID 652233, 2013 | ionomycin;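 active = yellow fluorescent protein signal ratio exceeding the buffer control mean by over 5 SD of those controls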;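 note: ratio is mean of duplicate wells from kinetic YFP trace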
ClC-1 inh: ClC-1 chloride channel inhibition, selectivity assay for TMEM16A inhibitor project, cell-based, voltage-dependent ClC-1 | ratio percent, % at 10 µM | CHO ClC-1-YFP, iodide influx fluorescence quench; iodide control reads 0, buffer control 100 | shares compounds with ANO1 block | 2,300 tested, under 10 active;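 active = duplicate-mean ratio percent above the mean of iodide-only control wells, which defines zero, plus 5 of their SD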;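 note: higher percent means stronger block of ClC-1 iodide influx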
Target sequence (P35524 whole entry, looked up): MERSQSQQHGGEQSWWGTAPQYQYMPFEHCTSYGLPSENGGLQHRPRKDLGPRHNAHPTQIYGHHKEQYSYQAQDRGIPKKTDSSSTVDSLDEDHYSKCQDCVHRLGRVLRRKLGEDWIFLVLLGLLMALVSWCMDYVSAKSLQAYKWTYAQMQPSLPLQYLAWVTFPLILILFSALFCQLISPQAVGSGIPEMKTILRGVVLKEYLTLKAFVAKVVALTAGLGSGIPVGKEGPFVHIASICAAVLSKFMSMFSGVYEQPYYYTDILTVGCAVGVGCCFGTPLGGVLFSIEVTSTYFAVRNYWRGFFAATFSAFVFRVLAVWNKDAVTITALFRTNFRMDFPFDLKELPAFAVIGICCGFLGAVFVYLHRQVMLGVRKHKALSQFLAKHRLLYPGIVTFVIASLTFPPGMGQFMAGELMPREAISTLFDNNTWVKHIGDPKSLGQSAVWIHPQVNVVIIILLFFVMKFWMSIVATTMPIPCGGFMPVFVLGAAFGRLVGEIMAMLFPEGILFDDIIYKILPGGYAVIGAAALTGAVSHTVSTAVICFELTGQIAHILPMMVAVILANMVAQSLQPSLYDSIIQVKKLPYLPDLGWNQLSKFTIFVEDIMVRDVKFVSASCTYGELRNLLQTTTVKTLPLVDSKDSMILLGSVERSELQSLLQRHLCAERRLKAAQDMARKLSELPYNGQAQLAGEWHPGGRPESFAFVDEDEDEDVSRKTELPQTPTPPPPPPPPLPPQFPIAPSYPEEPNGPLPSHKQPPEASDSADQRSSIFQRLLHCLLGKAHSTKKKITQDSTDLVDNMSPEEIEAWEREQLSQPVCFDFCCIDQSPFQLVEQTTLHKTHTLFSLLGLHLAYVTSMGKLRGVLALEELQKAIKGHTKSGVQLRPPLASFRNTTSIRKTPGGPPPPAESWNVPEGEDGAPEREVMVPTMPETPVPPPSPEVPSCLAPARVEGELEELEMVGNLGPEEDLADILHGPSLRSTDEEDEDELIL
Of the large screens only hits and unclear results are named; the others gave an inactive call (follow-up assays come after a bar, where shown).

CCOC(=O)Nc1cc(OC)cc2ccc(C)nc12	none (no result: TMEM16A act, CHT allo act, CHT inh, ANO1 block)
CC(C)(C)n1nnnc1CN1C2CCC1CC(NC(=O)Nc1ccccc1)C2 (configuration not stated)	none
COc1cc2c(cc1NC(=O)CCCCCN1C(=O)CCC1=O)oc1ccccc12	ANO1 block 25 | TMEM16A reconf inactive | TMEM16A Ca cntr inactive | YFP-HEK293 quench inactive | ClC-1 inh inactive
CCOc1ccc(Nc2cc(Nc3ccccc3OCC)nc(C=C(C#N)C#N)n2)cc1	none | TMEM16A reconf inactive | TMEM16A Ca cntr inactive | YFP-HEK293 quench inactive | ClC-1 inh inactive
Cc1cc(C)c(NC(=O)CNC(=O)COC(=O)CNC(=O)c2ccc(Cl)cc2Cl)c(C)c1	none
CN1CCN(C2=C(Cl)C(=O)c3ccccc3C2=O)CC1	none (no result: CHT allo act, CHT inh, ANO1 block)
CC(C)CC(=O)N1CCN(Cc2ccccc2Cl)CC1	none
Cc1cc(C(=O)NC2CCCc3c2cnn3-c2cccc(C)c2C)no1 (configuration not stated)	ANO1 block 25 | TMEM16A reconf inactive | TMEM16A Ca cntr inactive | YFP-HEK293 quench inactive | ClC-1 inh inactive
Cc1ccc2cc(C#N)c(NCCCNC(=O)C3CCCO3)nc2c1 (configuration not stated)	ANO1 block 25 | TMEM16A reconf inactive | TMEM16A Ca cntr inactive | YFP-HEK293 quench inactive | ClC-1 inh inactive
Cc1cc(C)c2c(=O)n(CC(=O)NCCCN3CCOCC3)sc2n1	none
Cn1c(SCC(=O)c2cc(Cl)c(Cl)s2)nnc1-c1ccco1	none (no result: PKA-R1A act, PKA-R2B activ)
O=C(c1cc(COc2cccc3cnccc23)on1)N1CCCC(CCCO)C1 (configuration not stated)	ANO1 block 25 | TMEM16A reconf 40% | TMEM16A Ca cntr inactive | YFP-HEK293 quench inactive | ClC-1 inh inactive
COc1ccc(Cl)cc1NC(=O)CSc1nnc(Cc2ccc(C)cc2)c(=O)[nH]1	ANO1 block 25 | TMEM16A reconf inactive | TMEM16A Ca cntr inactive | YFP-HEK293 quench inactive | ClC-1 inh inactive
CCCCC/C=C/C1=CC(=O)C[C@H](c2ccc(OC)c(OC)c2)C1	none (no result: CHT allo act, CHT inh, ANO1 block)
CCCS(=O)(=O)N1CCC(C(=O)NCCCOC)CC1	ANO1 block 100 | TMEM16A reconf inactive | TMEM16A Ca cntr inactive | YFP-HEK293 quench inactive | ClC-1 inh inactive
COc1ccc(/C=C/C(=O)O)cc1S(=O)(=O)NCc1cccnc1	none
O=C(CCc1nc2ccccc2c(=O)[nH]1)NCCN1C(=O)S/C(=C\c2ccc(Cl)cc2Cl)C1=O	ANO1 block 25 | TMEM16A reconf inactive | TMEM16A Ca cntr inactive | YFP-HEK293 quench inactive | ClC-1 inh inactive
CSc1nc(-c2ccc(N(C)C)cc2)c(C#N)c(=O)n1C	none
COCCN(CCOC)c1nc(-c2ccc(Cl)cc2)nc2ccccc12	none
CC(=O)Nc1ccc(S(=O)(=O)Nc2ccc(S(=O)(=O)Nc3nccs3)cc2)cc1	none
COc1ccc(C(=O)/C=C/Nc2ccc(S(N)(=O)=O)cc2)cc1OC	none
CCC1CCCCN1CCCNC(=O)CSc1nc2nc(C)c(Cc3ccc(C)cc3)c(C)n2n1 (configuration not stated)	none
Cc1cccc(NC(=O)c2cnc3sccn3c2=O)c1	none
CCC(C)(C)n1nnnc1CN(Cc1ccc(Cl)cc1)Cc1ccco1	ANO1 block 25 | TMEM16A reconf 22% | TMEM16A Ca cntr inactive | YFP-HEK293 quench inactive | ClC-1 inh inactive
Cn1c(CNc2nc3ccccc3n2CCN2CCCCC2)nc2ccccc21	ANO1 block 25 | TMEM16A reconf inactive | TMEM16A Ca cntr inactive | YFP-HEK293 quench inactive | ClC-1 inh inactive
CCN(CC)c1ccc(-c2nn3c(-c4ccccc4OC)nnc3s2)cc1	ANO1 block 100 | TMEM16A reconf inactive | TMEM16A Ca cntr inactive | YFP-HEK293 quench inactive | ClC-1 inh inactive
COc1cccc(OC)c1C(=O)Nc1cc(Cl)ccc1N1CCOCC1	none | TMEM16A reconf inactive | TMEM16A Ca cntr inactive | YFP-HEK293 quench inactive | ClC-1 inh inactive
CCCCNC(=S)Nc1ccc(SC(F)F)cc1	ANO1 block 100 | TMEM16A reconf 54% | TMEM16A Ca cntr inactive | YFP-HEK293 quench inactive | ClC-1 inh inactive
Cc1ccccc1Cn1cnc2c([N+](=O)[O-])c(C)c(C)cc21	none
Cc1cc(C)n(CC(=O)c2ccccc2)c(=O)c1C#N	ANO1 block 100 | TMEM16A reconf inactive | TMEM16A Ca cntr inactive | YFP-HEK293 quench inactive | ClC-1 inh inactive
COc1ccc(CNCC(O)COc2ccc(C(C)(C)c3ccccc3)cc2)cc1 (configuration not stated)	ANO1 block 25 | TMEM16A reconf 26.0% | TMEM16A Ca cntr inactive | YFP-HEK293 quench inactive | ClC-1 inh inactive
CC1C(=O)Nc2ccccc2N1C(=O)C1CC1 (configuration not stated)	ANO1 block 25 | TMEM16A reconf inactive | TMEM16A Ca cntr inactive | YFP-HEK293 quench inactive | ClC-1 inh inactive
Cc1ccc(SCCNS(=O)(=O)c2ccc3c(c2)OCCO3)cc1	ANO1 block 25 | TMEM16A reconf inactive | TMEM16A Ca cntr inactive | YFP-HEK293 quench inactive | ClC-1 inh inactive
CCOc1ccc(-c2[nH]ncc2Oc2cccc(OC)c2)c(O)c1	ANO1 block 100 | TMEM16A reconf inactive | TMEM16A Ca cntr inactive | YFP-HEK293 quench inactive | ClC-1 inh inactive
